PTAP TSG101 blk: blocks PTAP/TSG101 interaction to inhibit HIV-1 budding; Potency, µM (titrated, usually from 115 µM), without a hit: top-dose activity change, negative = inhibition, most hits filed as inhibitors; 340,000 tested, under 10 active; Q99816; Fluorescence polarization, FITC-PTAP peptide / Tsg101 binding; active = well fitted inhibition curve with a large enough effect in the main read-out, with a control signal flat, not every such curve was filed as active; inconclusive = small, poorly fitted or top-dose-only effect, or effect the other way, or a change in a side signal; inactive = no such curve, though single readings can be large or run the other way; note: % of control where 0% means no effect
Target sequence (Q99816 whole entry, looked up): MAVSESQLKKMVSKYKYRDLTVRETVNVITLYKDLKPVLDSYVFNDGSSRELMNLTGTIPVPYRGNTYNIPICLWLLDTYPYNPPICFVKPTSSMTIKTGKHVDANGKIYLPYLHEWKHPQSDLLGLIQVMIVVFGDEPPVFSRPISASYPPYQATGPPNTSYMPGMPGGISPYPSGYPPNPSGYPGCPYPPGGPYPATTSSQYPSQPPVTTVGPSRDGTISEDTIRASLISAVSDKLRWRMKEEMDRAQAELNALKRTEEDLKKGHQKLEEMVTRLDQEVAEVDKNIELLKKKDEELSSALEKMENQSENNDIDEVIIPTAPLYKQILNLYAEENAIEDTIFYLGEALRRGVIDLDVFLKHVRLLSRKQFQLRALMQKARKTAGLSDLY
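Compounds were pin-transferred onto Tsg101 binding domain (10 uM final) in HEPES pH 7.5 buffer, then FITC-PTAP peptide was added at 50 nM final. After 20 min at RT, polarization reported peptide displacement across a qHTS concentration series.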
KB-3-1 cytotox: KB-3-1 parental cell cytotoxicity; KB-3-1 viability, CellTiter-Glo ATP luminescence, 72 h; Potency, µM (doses to about 46.1 µM), most hits filed as cytotoxic; 400,000 compounds, 1.4% hits; AID 1347075; note: % is set by controls: 0 for no effect and ±100 for the full control effect; nearly all actives have a fitted effect of over 60% in size
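72 h, 37 °C compound treatment of KB-3-1 parental cells; CellTiter-Glo added, 10 min, luminescence read. Data corrected against DMSO-only plates and normalized before curve fitting.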
KB-V1 MDR tox: KB-V1 MDR subline cytotoxicity. Potency, µM (highest dose often 46.1 µM), most hits filed as cytotoxic. AID 1347076. 400,000 compounds, 3.4% hits. KB-V1 MDR cells viability, CellTiter-Glo, 72 h; note: % is set by controls: 0 for no effect and ±100 for the full control effect; nearly all actives have a fitted effect of over 60% in size
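In this primary screen, KB-V1 cells overexpressing P-gp are incubated with library compounds (lowest to highest concentration) for 72 h at 37 degrees C before a luminescent ATP viability read.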
PINK1 modulator: changes PINK1 expression; PINK1 immunofluorescence, high-content cytometry, 24 h; Potency, µM (series often up to 76.6 µM), without a hit: at the highest dose activation (PINK1 increase), hits mostly activators; 410,000 compounds, 0.2% hits; active = well fitted activation curve with a large enough effect; inconclusive = small, poorly fitted or top-dose-only effect; cell line not stated here; note: % of control where 0% means no effect; nearly all actives have a fitted effect of over 65% in size
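Readout is PINK1 immunofluorescence, quantified alongside mitochondrial, cell and nuclear markers by laser-scanning microplate cytometry. Cells from a stable line were exposed to compound titrations (5 concentrations) for 24 hours, with CCCP controls.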
MCF10A rerep: DNA re-replication induction in MCF 10a cells; MCF 10A DNA re-replication, Hoechst nuclear intensity, 48 h; Potency, µM (top dose mostly 46.1 µM), without a hit: top-dose activity, positive = re-replication, usual class: activators; 350,000 compounds, 2.9% hits; AID 624296; note: % of control where 0% means no effect; nearly all actives have a fitted effect of over 50% in size
SW480 rereplic: inducers of DNA re-replication in SW480 colon cancer cells; SW480 DNA re-replication, Hoechst DNA content imaging, 48 h; Potency, µM (top dose mostly 46.1 µM), for inactives: at the highest dose re-replication activation, usual class: activators; 340,000 compounds, 1.8% hits; AID 624297; note: % of control where 0% means no effect; nearly all actives have a fitted effect of over 55% in size
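Cells (250 per well) received 23 nL compound or DMSO by pin tool and were kept 48 hr at 37 C, 5% CO2. Nuclei were then stained with Hoechst for 40 min and scanned for DNA content.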
* hit, by the source's call; i = inactive; ? = inconclusive; . = no result shown; ! = not confirmed by another sample; [ ] = remark or other dose. Sampled rows, rich in hits. Any-hit rate of the full collection: about 6.8%. Unless noted, calls come from the whole dose curve; as a rule, active = well fitted curve in the direction sought with a large enough effect; inconclusive = small, poorly fitted or top-dose-only effect, or another doubt; inactive = no such curve, though single readings can be large; an effect the other way counts as inactive or inconclusive. Potency is the fitted concentration of half-maximal effect.

SMILES	PTAP TSG101 blk	KB-3-1 cytotox	KB-V1 MDR tox	PINK1 modulator	MCF10A rerep	SW480 rereplic
c1ccc2c(c1)CC/C2=N/Nc1nc2ccccc2[nH]1	1%	i	?	16%	23µM*	?
COCCNc1nc2c(c(=O)n(Cc3ccc(OC)cc3)c(=O)n2C)n1C	-3%	i	i	0%	5%	-5%
COc1ccc2cc(CNCc3ccccc3Cl)c(N3CCCC(CO)C3)nc2c1 (centres undefined)	.	.	.	0%	.	.
CCOC(=O)COc1cccc2c(=O)n(CC(N)=O)ccc12	-8%	i	i	4%	0%	-7%
Cc1ccc(S(=O)(=O)Nc2ccc(Nc3nccn4c(-c5ccc6ccccc6c5)cnc34)cc2)cc1	.	i	12µM*	-1%	.	.
O=c1[nH]c(=O)c2nc(-c3ccc(Cl)cc3)cnc2[nH]1	-1%	i	?	-2%	-29%	?
Cc1[nH]c2ccccc2c1C(=O)CN(C)c1ccccc1	.	?	i	0%	.	.
CC(=O)N(C)c1cc([N+](=O)[O-])ccc1OCc1ccccc1	1%	i	21µM*	-2%	20%	-2%
COc1ccc(-c2[nH]ncc2/C=C(/C#N)C(=O)NC2CCCCCC2)cc1	-4%	?	i	15%	10µM*	13µM*
COc1ccc(C(=O)CSc2nnc(-c3ccco3)c(-c3ccco3)n2)cc1	-9%	?	i	7%	4%	6.5µM*
Cc1ccc(C(=O)c2cc([N+](=O)[O-])ccc2N2CCN(C)CC2)cc1	-2%	5.2µM*	3.7µM*	13%	16µM*	10µM*
Cc1cc2c(cc1NC(=O)c1ccccc1Cl)n(C)c(=O)c(=O)n2C	.	i	i	0%	.	.
CCc1ccc(-c2cc(C(F)(F)F)n3nc(C(=O)Nc4c(C)nn(Cc5ccccc5Cl)c4C)cc3n2)s1	.	i	?	2%[38.3 µM]	3.3µM*	10µM*
COc1ccc(NC(=O)CSc2nc(-c3ccco3)cc(C(F)(F)F)n2)cc1OC	.	.	.	0%	.	.
CCC(CC)NC(=O)c1cccc(Br)c1	0%	i	?	1%	0%	-1%
COc1ccc(Oc2ncc3nc(-c4cccs4)c(=O)n(Cc4cccc(OC)c4)c3n2)cc1	.	.	.	0%	.	.
COc1ccc(-c2cn(Cc3cccc(OC)c3)nn2)cc1	-4%	?	10µM*!	0%	16%	-9%
Oc1ccc(C(=S)N2CCN(c3cccc(Cl)c3)CC2)cc1	-2%	i	i	0%	?	?
C/C(=N\NC(=O)C(C)Oc1ccc([N+](=O)[O-])cc1)c1ccccn1 (centres undefined)	-2%	8.2µM*	5.2µM*	-6%[38.3 µM]	15µM*	6.5µM*
O=C(Cn1nnc2ccccc21)NCc1ccccc1	0%	i	i	-2%	-7%	-2%
Cc1cccc(Nc2nc(-c3ccc4c(c3)OCCO4)cs2)c1	1%	?	i	11%	14µM*	7.3µM*
Cc1ccc2nc(C(F)(F)F)c(C#N)c(N)c2c1	-7%	?	?	-2%[38.3 µM]	3.3µM*	?
CCCCC(=O)Nc1cccc(-c2nc3ccccc3s2)c1	.	i	i	0%	.	.
COc1ccc(N/C(N)=N/c2nc(CSc3nnc(C)s3)cc(=O)[nH]2)cc1	-3%	5.2µM*	i	2%	?	3.3µM*
Cc1nc(SCC(=O)Nc2ccc(S(=O)(=O)N3CCOCC3)cc2)c2c(C)c(C)sc2n1	3%	5.8µM*	i	-1%	?	-6%
SMILES	PTAP TSG101 blk	KB-3-1 cytotox	KB-V1 MDR tox	PINK1 modulator	MCF10A rerep	SW480 rereplic
Cc1nn2c(=O)cc(COC(=O)c3ccc(NC(=O)c4cccs4)cc3)nc2s1	.	.	.	3%	.	.
CCc1noc(C)c1C(=O)OCC(=O)Nc1nc(-c2ccc(F)c(F)c2)cs1	-4%	i	2.9µM*	22%	5%	4%
COc1cc(/C=N/NC(=O)c2cccc([N+](=O)[O-])c2)ccc1OCc1ccccc1	-4%	i	?	13%[38.3 µM]	1%	-7%
CCC(C)NC(=O)c1cnn(-c2ccc(Cl)cc2)c1C1CCN(C(=O)OC(C)(C)C)CC1 (centres undefined)	.	i	i	0%	.	.
Cc1ccc(N2CCN(C(=O)c3c4c(nc5ccccc35)C(=O)N(C3CCCCC3)C4)CC2)c(C)c1	.	i	i	1%	.	.
CCCOc1ccc(C(=O)NNC(=S)NC(C)=O)cc1	-8%	16µM*	i	12%[38.3 µM]	?	?
COc1ccc(C(CCNC(C)c2ccccc2)c2ccc(F)cc2)cc1 (centres undefined)	-7%	?	12µM*	-2%	?	-52%
O=C1C=C(N2CCCCC2)c2ccccc2C1=O	-2%	12µM*	10µM*	-2%	?	3.3µM*
O=C1c2cccc3c([N+](=O)[O-])ccc(c23)C(=O)N1Cc1cccnc1	?	?	i	7%	18µM*	?
O=C(Nc1ccccc1Cl)N1CCC2(CC1)Oc1ccccc1C(=O)N2Cc1ccc(F)cc1	.	i	i	-1%	.	.
COc1cc(CNC(=O)c2cnn(-c3ncc4c(n3)-c3ccccc3CC4)c2C)cc(OC)c1OC	.	.	.	0%	.	.
COc1ccc(C(=S)N2CCN(c3cccc(Cl)c3)CC2)c(OC)c1	-1%	6.5µM*	i	0%	7.3µM*	4.1µM*
CCc1nnc(NC(=O)c2ccc(S(=O)(=O)N(CC(C)C)CC(C)C)cc2)o1	-11%	?	?	3%	8.9µM*	18%
COc1ccc(CNC(=O)c2cnn(-c3nccc(-c4ccco4)n3)c2C)cc1OC	.	.	.	1%	.	.
Cc1[nH]nc(-c2ccc(OCc3cnn(-c4ccccc4)c3)cc2O)c1Oc1ccc(F)cc1	0%	?	i	3%	?	12%
COc1cc(C(=O)Nc2ccc3c(c2)CCN3C(C)=O)cc(OC)c1OC	-1%	3.3µM*	?	4%	-7%	?
CCC(C)(C)NC(=O)C(c1ccccc1)N(Cc1cccnc1)C(=O)c1csnn1 (centres undefined)	-1%	i	13µM*	-1%	?	-4%
COC(=O)[C@@]1(Cc2ccc(OC)cc2)[C@H]2c3cc(C(=O)N4CCCC4)n(Cc4ccc(S(C)(=O)=O)cc4)c3C[C@H]2CN1C(=O)c1ccccc1	.	i	?	0%	.	.
CCc1cccc(NC(=O)Cn2c(=O)n(Cc3ccccc3)c(=O)c3c2c2cc(OC)ccc2n3C)c1	.	i	i	1%	.	.
